# Reference: PubChem BioAssay (EPA / NIEHS)
# A structure can be active in one record and inactive in another. The source made the active and inactive calls. How the source made its calls: active means hit-call score of the fitted dose curve at least 0.9, where 1 is the maximum; inactive means score below 0.9.
# Columns and labels:
# [1] = read-out: Thrombomodulin, THBD (gene 7056); experiment: BSK_CASM3C_Thrombomodulin: BioMAP Diversity Plus: CASM3C Assay for Thrombomodulin Biomarker Activity (AID 2283051); settings: primary human coronary artery smooth muscle cells; actives raise or lower the signal;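 further: thrombomodulin protein level measured by ELISA 24 h after dosing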
# [2] = read-out: Tissue Factor, F3 (gene 2152); experiment: BSK_CASM3C_TissueFactor: BioMAP Diversity Plus: CASM3C Assay for Tissue Factor Biomarker Activity (AID 2283052); settings: primary human coronary artery smooth muscle cells; actives raise or lower the signal;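 further: cell surface tissue factor protein level read by ELISA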
# [3] = read-out: Interferon-gamma inducible Protein 10 (IP10), CXCL10 (gene 3627); experiment: BSK_hDFCGF_IP10: BioMAP Diversity Plus: hDFCGF Assay for Interferon-gamma inducible Protein 10 (IP10) Biomarker Activity (AID 2283053); settings: primary human foreskin fibroblasts; actives raise or lower the signal
# In short: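 Primary human foreskin fibroblasts exposed to chemicals for 24 h. IP-10 measured by ELISA; changes fitted bidirectionally against DMSO baseline.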
# [4] = read-out: Urokinase-type plasminogen activator receptor (uPAR), PLAUR (gene 5329); experiment: BSK_CASM3C_uPAR: BioMAP Diversity Plus: CASM3C Assay for Urokinase-type plasminogen activator receptor (uPAR) Biomarker Activity (AID 2283054); settings: primary human coronary artery smooth muscle cells; actives raise or lower the signal;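 further: cell-surface uPAR protein level quantified by ELISA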
# [5] = read-out: Vascular cell adhesion molecule 1 (VCAM1), VCAM1 (gene 7412); experiment: BSK_CASM3C_VCAM1: BioMAP Diversity Plus: CASM3C Assay for Vascular cell adhesion molecule 1 (VCAM1) Biomarker Activity (AID 2283055); settings: primary human coronary artery smooth muscle cells; actives raise or lower the signal;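 further: VCAM-1 protein level quantified by ELISA on the cells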
# [6] = read-out: Collagen III, COL3A1 (gene 1281); experiment: BSK_hDFCGF_CollagenIII: BioMAP Diversity Plus: hDFCGF Assay for Collagen III Biomarker Activity (AID 2283056); settings: primary human foreskin fibroblasts; actives raise or lower the signal
# In short: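 Human foreskin primary fibroblasts were exposed to test chemicals for 24 h, after which collagen III was quantified by ELISA. Activity was fitted bidirectionally against DMSO as negative control and baseline.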
# [7] = read-out: Epidermal growth factor receptor (EGFR), EGFR (gene 1956); experiment: BSK_hDFCGF_EGFR: BioMAP Diversity Plus: hDFCGF Assay for Epidermal growth factor receptor (EGFR) Biomarker Activity (AID 2283057); settings: primary human foreskin fibroblasts; actives raise or lower the signal
# In short: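 Primary human foreskin fibroblasts (hDFCGF system), sampled 24 h after dosing; EGFR quantified by ELISA. Bidirectional fit relative to DMSO baseline; SRB total-protein staining in parallel cultures for cytotoxicity.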
# [8] = read-out: Interleukin-8 (IL8), CXCL8 (gene 3576); experiment: BSK_hDFCGF_IL8: BioMAP Diversity Plus: hDFCGF Assay for Interleukin-8 (IL8) Biomarker Activity (AID 2283058); settings: primary human foreskin fibroblasts; actives raise or lower the signal
# In short: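 hDFCGF human dermal fibroblasts; 24 h chemical exposure; IL-8 by ELISA; bidirectional curve fit vs DMSO baseline; gain or loss of signal scored.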
# [9] = BSK_hDFCGF_Proliferation: Cell Proliferation Assessment in the BioMAP Diversity Plus: hDFCGF Assay (AID 2283059); settings: primary human foreskin fibroblasts;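 further: curves fitted for both rise and fall of signal versus DMSO baseline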
# In short: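 Primary human foreskin fibroblasts, sub-confluent; […]; 10% TCA fix, 0.1% SRB stain, A560 total protein. Gain/loss fitted bidirectionally vs DMSO control.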
# [10] = read-out: Macrophage colony-stimulating factor (MCSF), CSF1 (gene 1435); experiment: BSK_hDFCGF_MCSF: BioMAP Diversity Plus: hDFCGF Assay for Macrophage colony-stimulating factor (MCSF) Biomarker Activity (AID 2283060); settings: primary human foreskin fibroblasts; actives raise or lower the signal
# In short: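 Human foreskin primary fibroblasts were treated with test chemical for 24 h, and M-CSF was then measured by ELISA. Data were fitted bidirectionally against DMSO as the negative control and activity baseline.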
# [11] = BSK_hDFCGF_SRB: Viability Assessment in the BioMAP Diversity Plus: hDFCGF Assay (AID 2283061); settings: primary human foreskin fibroblasts;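 further: cells exposed to compound for 24 h before the read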
# In short: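 Human foreskin primary fibroblasts were treated with compound and assessed 24 h after dosing. Total protein was measured by sulforhodamine B staining (0.1% SRB after 10% TCA fixation, 560 nm read) as a cytotoxicity marker, with bidirectional fitting against DMSO baseline.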
# [12] = read-out: TIMP metallopeptidase inhibitor 1 (TIMP1), TIMP1 (gene 7076); experiment: BSK_hDFCGF_TIMP1: BioMAP Diversity Plus: hDFCGF Assay for TIMP metallopeptidase inhibitor 1 (TIMP1) Biomarker Activity (AID 2283062); settings: primary human foreskin fibroblasts; actives raise or lower the signal
# In short: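 Primary human foreskin fibroblasts in the hDFCGF system were dosed with compound for 24 h, then TIMP-1 was measured by ELISA. Activity was fitted bidirectionally relative to DMSO control; parallel SRB staining assessed cytotoxicity.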
# [13] = read-out: Matrix Metallopeptidase 1 (MMP1), MMP1 (gene 4312); experiment: BSK_hDFCGF_MMP1: BioMAP Diversity Plus: hDFCGF Assay for Matrix Metallopeptidase 1 (MMP1) Biomarker Activity (AID 2283064); settings: primary human foreskin fibroblasts; actives raise or lower the signal
# In short: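 Primary human foreskin fibroblasts exposed to chemicals for 24 h; MMP1 measured by ELISA. Cytotoxicity tracked by SRB staining in parallel cultures; bidirectional fit relative to DMSO.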
# [14] = read-out: Vascular cell adhesion molecule 1 (VCAM1), VCAM1 (gene 7412); experiment: BSK_hDFCGF_VCAM1: BioMAP Diversity Plus: hDFCGF Assay for Vascular cell adhesion molecule 1 (VCAM1) Biomarker Activity (AID 2283065); settings: primary human foreskin fibroblasts; actives raise or lower the signal;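 on AC50: VCAM-1 protein level quantified by ELISA after 24 h chemical exposure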
# In short: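 Primary human foreskin fibroblasts (hDFCGF system) were dosed with chemical and VCAM-1 was measured by ELISA 24 h later. Bidirectional curve fitting used DMSO as negative control and activity baseline.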
# [15] = read-out: Plasminogen activator inhibitor-1 (PAI1), SERPINE1 (gene 5054); experiment: BSK_hDFCGF_PAI1: BioMAP Diversity Plus: hDFCGF Assay for Plasminogen activator inhibitor-1 (PAI1) Biomarker Activity (AID 2283066); settings: primary human foreskin fibroblasts; actives raise or lower the signal
# In short: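 Human foreskin fibroblast primary cells, 24 h chemical exposure; PAI-1 measured by ELISA. Bidirectional fitting relative to DMSO; parallel cultures stained with SRB for total protein to flag overt cytotoxicity.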
# [16] = read-out: Intercellular Adhesion Molecule 1 (ICAM1), ICAM1 (gene 3383); experiment: BSK_KF3CT_ICAM1: BioMAP Diversity Plus: KF3CT Assay for Intercellular Adhesion Molecule 1 (ICAM1) Biomarker Activity (AID 2283067); settings: primary human keratinocytes with fibroblasts; actives raise or lower the signal
# In short: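 Human keratinocyte plus foreskin fibroblast primary co-culture was exposed to chemical for 24 h. ICAM-1 was then quantified by ELISA, and the data were fit bidirectionally against DMSO as the negative control and baseline.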
# [17] = read-out: Interferon-gamma inducible Protein 10 (IP10), CXCL10 (gene 3627); experiment: BSK_KF3CT_IP10: BioMAP Diversity Plus: KF3CT Assay for Interferon-gamma inducible Protein 10 (IP10) Biomarker Activity (AID 2283068); settings: primary human keratinocytes with fibroblasts; actives raise or lower the signal
# In short: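 In a primary skin co-culture of keratinocytes and fibroblasts, IP-10 is quantified by ELISA at 24 h after dosing. SRB staining of parallel wells monitors overt toxicity. Curves are fitted both directions against DMSO.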
# [18] = BSK_KF3CT_SRB: Viability Assessment in the BioMAP Diversity Plus: KF3CT Assay (AID 2283069); settings: primary human keratinocytes with fibroblasts;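 further: fitted for both signal gain and loss against DMSO baseline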
# In short: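 Human keratinocyte and foreskin fibroblast co-culture exposed to chemical for 24 h. Total protein measured in parallel cultures by 0.1% sulforhodamine B staining after 10% TCA fixation, read at 560 nm; bidirectional fit relative to DMSO.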
# [19] = read-out: Interleukin-1 alpha (IL1a), IL1A (gene 3552); experiment: BSK_KF3CT_IL1a: BioMAP Diversity Plus: KF3CT Assay for Interleukin-1 alpha (IL1a) Biomarker Activity (AID 2283070); settings: primary human keratinocytes with fibroblasts; actives raise or lower the signal
# In short: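 Primary human keratinocyte plus foreskin fibroblast co-culture, dosed and measured at 24 h in 96-well plates. IL-1a level quantified by ELISA; bidirectional fit relative to DMSO.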
# [20] = read-out: Monokine induced gamma interferon (MIG), CXCL9 (gene 4283); experiment: BSK_hDFCGF_MIG: BioMAP Diversity Plus: hDFCGF Assay for Monokine induced gamma interferon (MIG) Biomarker Activity (AID 2283063); settings: primary human foreskin fibroblasts; actives raise or lower the signal
# In short: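 ELISA read-out of MIG from primary human dermal fibroblasts 24 h post-dosing. Gain or loss of signal fitted bidirectionally, DMSO as baseline.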
smiles,measurement,setting,value
COCC(C)N(C(=O)CCl)c1c(C)csc1C (stereo unspecified),outcome,[1],inactive
same,outcome,[2],inactive
same,outcome,[3],inactive
same,outcome,[4],inactive
same,outcome,[5],inactive
same,outcome,[6],inactive
same,outcome,[7],inactive
same,outcome,[8],inactive
same,AC50,[9],14.3 µM (active)
same,outcome,[9],inactive
same,outcome,[10],inactive
same,outcome,[11],inactive
same,outcome,[12],inactive
same,outcome,[13],inactive
same,outcome,[14],inactive
same,AC50,[15],20 µM (active)
same,outcome,[15],inactive
same,outcome,[16],inactive
same,outcome,[17],inactive
same,outcome,[18],inactive
same,outcome,[19],inactive
CN=C=S,outcome,[1],inactive
same,outcome,[2],inactive
same,AC50,[3],16.6 µM (active)
same,outcome,[4],inactive
same,outcome,[5],inactive
same,outcome,[6],inactive
same,AC50,[7],5.42 µM (active)
same,outcome,[8],inactive
same,outcome,[9],inactive
same,outcome,[10],inactive
same,outcome,[11],inactive
same,outcome,[12],inactive
same,outcome,[20],inactive
same,outcome,[13],inactive
same,outcome,[14],inactive
same,outcome,[15],inactive
same,outcome,[16],inactive
same,outcome,[17],inactive
same,outcome,[18],inactive
same,outcome,[19],inactive
CC(C)Oc1cccc(NC(=O)c2ccccc2C(F)(F)F)c1,outcome,[1],inactive
same,outcome,[2],inactive
same,outcome,[3],inactive
same,outcome,[4],inactive
same,outcome,[5],inactive
same,outcome,[6],inactive
same,outcome,[7],inactive
same,outcome,[8],inactive
same,AC50,[9],27.5 µM (active)
same,outcome,[10],inactive
same,AC50,[11],20 µM (active)
same,outcome,[12],inactive
same,outcome,[20],inactive
same,outcome,[13],inactive
same,outcome,[14],inactive
same,outcome,[15],inactive
same,outcome,[16],inactive
same,outcome,[17],inactive
same,outcome,[18],inactive
same,outcome,[19],inactive
CSC(=O)c1c(C(F)F)nc(C(F)(F)F)c(C(=O)SC)c1CC(C)C,AC50,[1],20 µM (active)
same,outcome,[2],inactive
same,AC50,[3],25.5 µM (active)
same,outcome,[4],inactive
same,outcome,[5],inactive
same,outcome,[6],inactive
same,outcome,[7],inactive
same,outcome,[8],inactive
same,AC50,[9],30.6 µM (active)
same,AC50,[10],11.4 µM (active)
same,outcome,[11],inactive
same,outcome,[12],inactive
same,outcome,[20],inactive
same,AC50,[13],4.27 µM (active)
same,AC50,[14],13.4 µM (active)
same,AC50,[15],26.9 µM (active)
same,outcome,[16],inactive
same,outcome,[17],inactive
same,outcome,[18],inactive
same,outcome,[19],inactive
COP(=S)(OC)Oc1ccc([N+](=O)[O-])c(C)c1,outcome,[1],inactive
same,outcome,[2],inactive
same,AC50,[3],14 µM (active)
same,outcome,[4],inactive
same,outcome,[5],inactive
same,AC50,[6],22.7 µM (active)
same,outcome,[7],inactive
same,outcome,[8],inactive
same,AC50,[9],24.2 µM (active)
same,AC50,[10],13.2 µM (active)
same,outcome,[11],inactive
same,outcome,[12],inactive
same,outcome,[20],inactive
same,outcome,[13],inactive
same,AC50,[14],9.37 µM (active)
same,outcome,[15],inactive
same,outcome,[16],inactive
same,outcome,[17],inactive
same,outcome,[18],inactive
same,outcome,[19],inactive
Nc1c(Cl)c(F)nc(OCC(=O)O)c1Cl,outcome,[1],inactive
same,outcome,[2],inactive
same,outcome,[3],inactive
same,outcome,[4],inactive
same,outcome,[5],inactive
same,outcome,[6],inactive
same,outcome,[7],inactive
same,outcome,[8],inactive
same,outcome,[9],inactive
same,outcome,[10],inactive
same,outcome,[11],inactive
same,outcome,[12],inactive
same,outcome,[20],inactive
same,outcome,[13],inactive
same,outcome,[14],inactive
same,outcome,[15],inactive
same,outcome,[16],inactive
same,outcome,[17],inactive
same,outcome,[18],inactive
same,outcome,[19],inactive
